High-throughput results: PubChem BioAssay, several laboratories
GRIN3A LBD mod = modulates the human NR3A ligand-binding domain | NR3A LBD differential scanning fluorimetry, Tm shift; 0% = protein alone, 100% = glycine-bound protein | Tm shift relative to glycine control, % at 25 µM | 340,000 tested, 2.5% active | AID 1259313;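 active = melting temperature shift of at least 10% of the positive control shift, at one fixed dose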
NTR1 agonist = NTR1 (human) agonism. activation, % at 20 µM. NTR1-U2OS beta-arrestin-GFP spot imaging, agonist mode. 330,000 tested, 0.17% active;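 active = activation at or above 40% of the spot to cytoplasm intensity ratio, with at least 20 cells analyzed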
Target sequence (P30989 whole entry, looked up): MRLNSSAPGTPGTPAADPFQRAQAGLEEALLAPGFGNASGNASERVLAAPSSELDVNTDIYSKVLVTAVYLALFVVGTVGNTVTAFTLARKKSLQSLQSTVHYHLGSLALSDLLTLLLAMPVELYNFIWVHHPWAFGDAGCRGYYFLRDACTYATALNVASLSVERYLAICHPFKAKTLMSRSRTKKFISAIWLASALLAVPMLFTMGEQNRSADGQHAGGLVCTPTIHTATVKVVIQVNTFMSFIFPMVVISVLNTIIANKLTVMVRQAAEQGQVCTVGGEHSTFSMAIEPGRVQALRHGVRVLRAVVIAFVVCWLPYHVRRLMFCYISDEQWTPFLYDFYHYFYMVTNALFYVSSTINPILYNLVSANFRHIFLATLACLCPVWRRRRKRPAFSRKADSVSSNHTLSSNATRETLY
AI-2 QS modul = modulates the Vibrio harveyi AI-2 quorum sensing system; Vibrio harveyi JMH597 AI-2 luminescence/OD600 ratio, 9 h; hits give low values; strain lacks LuxN and CqsS sensors; 0 = neutral-control median; activity change, % at 7.5 µM; 300,000 tested, 0.4% active; AID 2094; in the data active = activity change below about -75%, passing the limit was not always enough;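 note: luminescence divided by OD600 gain over 9 h not by final OD600 alone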
SUMO Mot1 rescue = inhibitors of SUMOylation pathway: yeast Mot1-301 growth rescue; S. cerevisiae Mot1-301 growth rescue, ATP luminescence, 38.5C; percent above DMSO median, 100 means doubled; growth rescue, % at 18.8 µM; 320,000 tested, 1% active;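 active = every valid replicate shows activation above 250% relative to neutral control wells; inactive = the rest, any valid replicate at or below 250%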
AHR activator = activates the human aryl hydrocarbon receptor; P35869; 320,000 tested, 2.5% active; AHR-responsive luciferase reporter cells, luminescence; activation, % at 5 µM; in the data active = activation above about 47%
Cardio protect = modulators protecting cardiomyocytes from myocardial damage; H9c2 cardiomyocytes, H2O2 injury protection, ATPLite, 2 h; protection from H2O2 cell death, % at 20 µM; 360,000 tested, 0.63% active;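 active = compounds giving at least 50% protection of heart cells from peroxide-induced death in the single-dose screen, raw or plate-pattern-corrected value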
Mot1 SUMO dose = inhibits SUMO pathway, affecting Mot1-301 yeast growth. 2,300 tested, under 10 active. growth activity, percent, % at 42 µM. AID 493004. S. cerevisiae Mot1-301 galactose growth, ATP luminescence, 24 h; -100 = growth of slx-deleted rescue strain. shares compounds with SUMO Mot1 rescue;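 active = Signal drops as the depositor expects, and the fitted half-maximal dose is no more than ten times the top valid tested dose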;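 note: more negative values mean stronger growth rescue toward the control strain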
Of the large screens only hits and unclear results are named; the others gave an inactive call (follow-up assays come after a bar, where shown). Compounds with a hit are over-represented: about 6.2% of the library has one in this group of screens.

Cc1cc2nc(CCl)cc(=O)n2[nH]1	SUMO Mot1 rescue active | Mot1 SUMO dose inactive
CCCCCCCC(=O)Nc1cc(C(=O)NCCC)ccc1N1CCC2(CC1)CC(c1ccccc1)=NO2	none
CC(=O)N(C(C)=O)C1=C(C#N)C2(CCCCC2)Cc2ccccc21	SUMO Mot1 rescue 871 | Mot1 SUMO dose inactive
CC1CCN(CCNC(=O)C2CCCN(S(=O)(=O)c3cccc4nsnc34)C2)CC1 (centres undefined)	SUMO Mot1 rescue 454 (no result: AI-2 QS modul) | Mot1 SUMO dose inactive
COc1ccc(C(=O)NCCNc2nc3ccc(C)cc3cc2C#N)cc1OC	none
Cc1ccc(S(=O)(=O)Oc2ccccc2N2C(=O)C3CC=CCC3C2=O)cc1 (centres undefined)	SUMO Mot1 rescue active | Mot1 SUMO dose inactive
Cc1ccccc1-c1nc(CN2CCCC(C(=O)NCc3cccnc3)C2)c(C)o1 (centres undefined)	SUMO Mot1 rescue active | Mot1 SUMO dose inactive
Cc1cc(OCC(=O)NNC(=S)NC(=O)c2ccc(Br)o2)ccc1Cl	none (no result: AHR activator)
CCOc1ccc(C(=O)NCC(=O)OCc2nnc(-c3ccccc3)o2)cc1OCC	none (no result: AI-2 QS modul)
O=C(N/N=C\c1cn(-c2ccccc2)nc1-c1ccccc1)c1ccc(Br)o1	SUMO Mot1 rescue active | Mot1 SUMO dose inactive
CCOc1ccccc1N(CC(=O)Nc1ccccc1C(=O)N1CCCC1)S(C)(=O)=O	SUMO Mot1 rescue 586 | Mot1 SUMO dose inactive
CCCS(=O)(=O)NC(=O)C1(C)CCCN(C(=O)COCc2ccccc2)C1 (centres undefined)	none (no result: GRIN3A LBD mod, NTR1 agonist, AI-2 QS modul, SUMO Mot1 rescue, AHR activator)
CN(CCOc1ccccc1)C(=S)Nc1ccc(OC(F)F)cc1	none
CCOc1ccc(NC(=O)CN(C)C(=O)c2ccc(OCc3ccccc3)c(OC)c2)cc1OCC	SUMO Mot1 rescue 540 | Mot1 SUMO dose inactive
O=[N+]([O-])c1ccc(-c2csc(N3CCc4ccccc4C3)n2)cc1	SUMO Mot1 rescue 366.7 | Mot1 SUMO dose inactive
Nn1c(SCC(=O)Nc2ccc3c(c2)OCO3)nnc1-c1ccncc1	none
CCCCCC(=O)Nc1ccc(-c2csc(N)n2)cc1	SUMO Mot1 rescue 470.7 | Mot1 SUMO dose inactive
COCc1[nH][nH]c(=O)c1C=Nc1ccc(OC(F)(F)F)cc1	SUMO Mot1 rescue 800.9 | Mot1 SUMO dose inactive
Cc1cccc(CS(=O)(=O)Cc2ccc(C(=O)NCC3CCCO3)o2)c1 (centres undefined)	SUMO Mot1 rescue 666.8 | Mot1 SUMO dose inactive
Cc1nc2ccc(NC(=O)c3ccc(Cl)c([N+](=O)[O-])c3)cc2s1	none
CCOC(=O)Cc1c(C)nc2cc(-c3ccc(C)cc3)[nH]n2c1=O	none
Cc1nc2scc(C)n2c(=O)c1S(=O)(=O)N1CCN(c2cccc(C(F)(F)F)c2)CC1	none
O=C(O)c1cccc(OS(=O)(=O)c2cc(Br)ccc2Br)c1	none (no result: AI-2 QS modul)
COc1ccc(C(=O)CSc2nnc3ccc(-c4ccccn4)nn23)cc1	SUMO Mot1 rescue 745 | Mot1 SUMO dose inactive
CC1=NN(c2ccccc2)C(=O)/C1=C\c1ccc(Br)s1	none
COc1ccccc1-c1nc2ccccc2nc1-c1ccccc1OC	SUMO Mot1 rescue 394.9 | Mot1 SUMO dose inactive
COCCNC(=O)CC(c1ccccc1)c1ccccc1	none
O=c1[nH]cnc2ccc([N+](=O)[O-])cc12	SUMO Mot1 rescue 397.1 | Mot1 SUMO dose inactive
CC/C(=N\Nc1ccc([N+](=O)[O-])cc1)c1ccccc1	SUMO Mot1 rescue 415.3 | Mot1 SUMO dose inactive
COc1ccc(OC)c(/C=C/C(=O)OCC(=O)N2CCN(S(=O)(=O)c3ccc(C)cc3C)CC2)c1	none (no result: AI-2 QS modul, SUMO Mot1 rescue, AHR activator)
CC(C)CN(C(=O)COC(=O)c1ccc2c(c1)OCO2)c1c(N)n(Cc2ccccc2)c(=O)[nH]c1=O	SUMO Mot1 rescue 710.4 (no result: AI-2 QS modul) | Mot1 SUMO dose inactive
O[C@H]1CN(CC2CCCCC2)[C@@H](c2ccc(Cl)cc2)C[C@@H]1n1cc(-c2ccc(F)cc2)nn1	none (no result: GRIN3A LBD mod, NTR1 agonist, AI-2 QS modul, SUMO Mot1 rescue, AHR activator)
COc1cc(-c2coc3c(C(=O)NC4CCCCC4)cccc23)ccc1O	none (no result: GRIN3A LBD mod, NTR1 agonist, AI-2 QS modul, SUMO Mot1 rescue, AHR activator)
CC1CC(N(C(=O)c2ccccc2Cl)c2ccccc2)c2ccccc2N1 (centres undefined)	SUMO Mot1 rescue 453 | Mot1 SUMO dose inactive
Cc1ccccc1NC1=C/C(=N\S(=O)(=O)c2ccc(C(=O)O)cc2)c2ccccc2C1=O	none
Clc1cccc(Cl)c1CSc1nnc(CN2CCOCC2)n1-c1ccccc1	none
CCOc1ccc(-n2cc(C(=O)NCCOC)c3cc(OC)c(OC)cc3c2=O)cc1	SUMO Mot1 rescue 810.0 | Mot1 SUMO dose inactive
NC(c1csc(Nc2ccc(C(=O)c3ccccc3)cc2)n1)C1CCCCC1 (centres undefined)	none (no result: GRIN3A LBD mod, NTR1 agonist, AI-2 QS modul, SUMO Mot1 rescue, AHR activator)
O=C(NCCC(=O)N1CCN(C(=O)c2ccco2)CC1)c1ccc(Br)cc1	none
C/C(=N\NC(=O)c1ccc2ccccc2c1)c1cccs1	none (no result: AHR activator)
CCOc1ccc(CN(C)C(=O)c2cccc(S(=O)(=O)N3CCCC3)c2)cc1OC	none (no result: AI-2 QS modul)
c1ccc2c(NCCc3c[nH]c4ccccc34)c3ccccc3nc2c1	none
N=c1c2c(n(Cc3ccc(Cl)c(Cl)c3)c3c1CCC3)CCCC2	SUMO Mot1 rescue active | Mot1 SUMO dose inactive
Cc1nc(NC(=O)CSc2nc(N)cc(N)n2)sc1C	SUMO Mot1 rescue 660.7 | Mot1 SUMO dose inactive
COc1cccc(C(C#N)NCCCNC(C#N)c2cccc(OC)c2OC)c1OC (centres undefined)	none (no result: NTR1 agonist, AI-2 QS modul, SUMO Mot1 rescue, AHR activator)
CCCCC(=O)NCCc1ccc(S(N)(=O)=O)cc1	SUMO Mot1 rescue active | Mot1 SUMO dose inactive
O=C(CSc1ccccc1F)NC(=O)c1ccccc1Br	none (no result: AI-2 QS modul)
COc1ccc(N2CC(C(=O)N(C)CC(=O)Nc3ccc(Cl)c(C(F)(F)F)c3)CC2=O)c(OC)c1 (centres undefined)	none
COc1cccc(N=Nc2c(=O)[nH]n3c(=O)cc(C)[nH]c23)c1	SUMO Mot1 rescue 372.2 | Mot1 SUMO dose inactive
Cc1ccc2nc(-c3ccc(NS(C)(=O)=O)cc3)cc(-c3ccccc3)c2c1	none
Cc1c(C(=O)NC(C)c2ccc(-n3ccnc3)cc2)cccc1[N+](=O)[O-] (centres undefined)	SUMO Mot1 rescue 407.0, AHR activator 60.5 | Mot1 SUMO dose inactive
CNC(=O)c1ccc(-c2ccc(F)cc2)s1	none
O=C1CSC(c2ccc(F)c(F)c2)N1c1ccccc1F (centres undefined)	SUMO Mot1 rescue 890.5 | Mot1 SUMO dose inactive
CC[n+]1c(/C=C(\C)SC)sc2ccccc21	SUMO Mot1 rescue 539.9 | Mot1 SUMO dose inactive
COC(=O)CN1C(=O)c2cccc3cccc1c23	SUMO Mot1 rescue 797.5 | Mot1 SUMO dose inactive
Cc1ccc(C(=O)Nc2nc(-c3ccc(F)cc3)cs2)o1	SUMO Mot1 rescue 410 | Mot1 SUMO dose inactive
O=C(c1cc(-c2ccc(Cl)cc2)n(-c2ccc(Cl)cc2)n1)N1CCOCC1	SUMO Mot1 rescue 399 | Mot1 SUMO dose inactive
